Laboratory results reported in PubChem BioAssay AID720690 (Broad Institute, 2013).
Entries with a potency or affinity are not part of this list. Values without a mark were called inactive.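 Rule for the calls: active = every repeat run showing a signal drop whose fitted half-maximal concentration is at most twice the top tested concentration; inconclusive = repeat runs disagree, or flat partial drop, or poor fit; inactive = the rest.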

assay: general mammalian cell viability loss – activator set, cherry-pick, cytotoxicity control for miR-122 modulator project, dose response (AID 720690); settings: HEK293T viability, CellTiter-Glo luminescence, 48 h; series mostly up to 26 µM; activity change, negative = cytotoxicity: at the top concentration;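 note: 0% = neutral control wells and -100% = MG132 cytotoxic control wells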

| SMILES | activity change, negative = cytotoxicity |
| --- | --- |
| CN1C(=O)c2cc(NC(=O)Cc3ccccc3)ccc2OC[C@H]2O[C@@H](CC(=O)NCc3ccc(Cl)cc3)CC[C@@H]21 | -7.94% |
| CN1C(=O)c2cc(NC(=O)Nc3cccc(Cl)c3)ccc2OC[C@H]2O[C@@H](CC(=O)NCCc3ccncc3)CC[C@H]21 | 2.37% [at 23.5 µM] |
| CCOC(=O)c1nc(C)n(-c2ccc(Cl)cc2Cl)n1 | -2.63% |
| COc1ccccc1C#Cc1ccc([C@H]2[C@@H](CO)N3CCCCN(CCC(F)(F)F)C[C@H]23)cc1 | -32.3% [at 23.5 µM] |
| CCCc1ccc(S(=O)(=O)NCCc2ccncc2)cc1 | -8.93% |
| CNC(=O)C[C@@H]1CC[C@@H]2[C@@H](COc3ccc(NC(=O)Nc4ccccc4OC)cc3C(=O)N2C)O1 | 17.7% |
| COCC(=O)N1[C@H](CO)[C@H]2c3ccccc3N(C(=O)C3CC3)C[C@H]21 | -4.49% |
| CCNC(=O)C[C@H]1CC[C@H]2[C@@H](COc3ccc(NC(=O)c4ccccc4)cc3C(=O)N2C)O1 | -7.25% |
| CCCNC(=O)N1C[C@@H]2[C@H](c3ccccc31)[C@@H](CO)N2Cc1cc(F)ccc1F | -7.29% [at 23.5 µM] |
| COCC(=O)Nc1ccc2c(c1)C(=O)N(C)[C@@H]1CC[C@@H](CC(=O)NC3Cc4ccccc4C3)O[C@@H]1CO2 | 3.1% [at 23.5 µM] |
| CCOc1ccc2nc(NS(=O)(=O)c3cccs3)sc2c1 | 4.68% |
| Cn1c(-c2ccc(N)cc2)nc2ccccc21 | -17.9% |
| COC(=O)C[C@H]1CC[C@H]2[C@H](COc3ccc(NS(=O)(=O)c4ccc(F)cc4)cc3C(=O)N2C)O1 | -2.24% |
| COc1ccc(S(=O)(=O)N(C)C[C@@H]2Oc3cc(-c4cccc(F)c4)ccc3S(=O)(=O)N([C@@H](C)CO)C[C@H]2C)cc1 | -27.6% |
| O=C(C1CC1)N(CCN(C(=O)C1CC1)c1ccccc1)c1ccccc1 | -9.34% |
| CN(C)CCCNC(=O)C[C@@H]1CC[C@@H]2[C@@H](COc3ccc(NC(=O)NC4CCCC4)cc3C(=O)N2C)O1 | 11.1% [at 23.5 µM] |
| CCN(C[C@@H]1[C@@H](c2ccccc2)[C@H](CO)N1C(C)=O)C(=O)NC(C)C | -5.38% |
| COC(=O)c1nn(-c2ccccc2)c(Sc2ccc(Cl)cc2)c1/C=N/O | 37% |
| O=C(COC(=O)Cc1ccc(S(=O)(=O)N2CCOCC2)s1)Nc1ccc2c(c1)OCO2 | -7.67% |
| O=C(NC[C@@H]1N[C@@H](CO)[C@H]1c1ccccc1)C1CCC1 | -1.63% |

| SMILES | activity change, negative = cytotoxicity |
| --- | --- |
| CN(C)C(=O)c1ccc(NC(=O)c2cc(-n3cnnc3)ccc2Cl)cc1 | 0.004% |
| C[C@@H]1CN([C@H](C)CO)S(=O)(=O)c2ccc(-c3ccccc3)cc2O[C@@H]1CN(C)C(=O)c1ccc2c(c1)OCO2 | -20.1% |
| CNC(=O)C[C@H]1CC[C@@H]2[C@@H](COc3ccc(NC(=O)c4cccc(OC)c4)cc3C(=O)N2C)O1 | -16.4% |
| COC(=O)c1cc(NS(=O)(=O)c2ccc3c(c2)CCC(=O)N3)cc(C(=O)OC)c1 | 3.98% |
| CC(C)OCCCNC(=O)c1ccncc1 | -7.92% |
| CCCNC(=O)Nc1ccc2c(c1)C(=O)N(C)[C@@H]1CC[C@H](CC(=O)NCC3CCCCC3)O[C@H]1CO2 | 3.61% |
| C[C@H](CO)N1C[C@H](C)[C@H](CN(C)C(=O)NC2CCCCC2)Oc2ncc(-c3cccc(C(F)(F)F)c3)cc2C1=O | -2.88% [at 23.5 µM] |
| C[C@H](CO)N1C[C@H](C)[C@H](CN(C)CC2CCCCC2)OCCCC[C@H](C)Oc2ccc(NC(=O)Nc3cccc4ccccc34)cc2C1=O | -26% [at 12 µM] |
| Nc1ccc(Oc2ccc(Br)cc2)cc1 | 1.38% |
| C/C=C/c1ccc([C@H]2[C@@H](CO)N(C(=O)COC)[C@H]2CNC(=O)CC)cc1 | -8.03% |
| COC(=O)C[C@@H]1CC[C@@H]2[C@@H](COc3ccc(NC(=O)c4cscn4)cc3C(=O)N2C)O1 | 2.84% |
| CN1C(=O)c2cc(NC(=O)c3cccs3)ccc2OC[C@H]2O[C@@H](CC(=O)N3CCCCC3)CC[C@H]21 | -11% |
| Cc1nn(C)cc1NC(=O)C[C@H]1CC[C@H]2[C@H](COc3ccc(NC(=O)c4cccc(F)c4)cc3C(=O)N2C)O1 | -17.4% |
| CN1C(=O)c2cc(NS(C)(=O)=O)ccc2OC[C@@H]2O[C@H](CC(=O)O)CC[C@H]21 | -4.45% [at 23.5 µM] |
| Cc1cccc(NC(=O)Nc2ccc3c(c2)C(=O)N(C)[C@@H]2CC[C@@H](CC(=O)NCc4ccccc4Cl)O[C@H]2CO3)c1 | 8.79% |
| CCC(=O)N1[C@H](CO)[C@H](c2ccccc2)[C@@H]1CN(C(C)C)S(C)(=O)=O | -13.7% |
| CO[C@@H]1CN(C)C(=O)c2ccc(NC(=O)c3nc4ccccc4s3)cc2OC[C@H](C)N(Cc2cccnc2)C[C@H]1C | -2.46% |
| COc1ccc(CN2CCOC2=O)cc1OC | -2.26% |
| CO[C@H]1CN(C)C(=O)c2ccc(NS(C)(=O)=O)cc2OC[C@H](C)N(C(=O)CN(C)C)C[C@H]1C | -3.42% |
| CN1C(=O)c2cc(NC(=O)c3cccc(F)c3)ccc2OC[C@H]2O[C@H](CC(=O)N3CCc4ccccc4C3)CC[C@H]21 | -16.1% |
